For eight molecules, growth results are on record in PubChem BioAssay (NCI).

About 83,000 compounds went through this panel and 20% of them were active in at least one assay; those are over-represented in the sample as a whole.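 Percent growth is the endpoint: 0 to 100 indicates growth inhibition (40 means 60% inhibition), 0 means no net growth, and negative values indicate cell death.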 A number with no mark means an inactive call. Calls of active or inactive are those of the source. How the source made its calls: active means growth percent below 10; inactive means the rest.

Some test systems named below: NCI-H23 lung; NCI-H226 lung; NCI-H322M lung; HOP-62 NSCLC; NCI-H460 lung; HOP-92 NSCLC; NCI-H522 lung; A549/ATCC NSCLC; 786-0 renal; COLO 205 colon; DU-145 prostate; K-562 leukemia; MALME-3M melanoma; MDA-MB-231 breast; RXF 393 renal; SF-268 CNS; SF-539 CNS; UACC-257 melanoma; M14 melanoma; SF-295 CNS.
Holding throughout (assay): NCI-60 one-dose screen, 48 h (100 = growth as untreated, 0 = no growth, -100 = all killed)
Settings in all cases: 10 µM unless noted

For `COc1cc(Nc2nc(N[C@H]3CCCC[C@@H]3N)nc3cc[nH]c(=O)c23)cc(OC)c1`, the growth with NCI-H23 lung was 30.2%; with NCI-H226 lung, -13.5% (active); with NCI-H322M lung it was 9.42% (active); with HOP-62 NSCLC, 47.6%; in the assay on NCI-H460 lung, 27.6%; in the assay with HOP-92 NSCLC it was -10.1% (active). The growth in the assay on NCI-H522 lung was -9.29% (active); with A549/ATCC NSCLC, 19.1%; in the assay with 786-0 renal, 40.4%; in the assay with COLO 205 colon it was 18.8%; in the assay on DU-145 prostate it was 41.7%; with K-562 leukemia, 24.6%. For the same molecule, the growth with MALME-3M melanoma is 91.6%; in the assay with MDA-MB-231 breast it was 38.4%; in the assay with RXF 393 renal, 10.9%; in the assay with SF-268 CNS, 48.1%; in the assay with SF-539 CNS, -3.04% (active); in the assay with UACC-257 melanoma it was 7.33% (active). The growth with M14 melanoma was 40.2%.

With `O=C(Nc1cccc(-n2cc(-c3ccncc3)c(-c3ccc(Cl)c(O)c3)n2)c1)Nc1cccc(C(F)(F)F)c1`, the growth with NCI-H23 lung was 14.6%; in the assay with NCI-H226 lung it was 35.1%; with NCI-H322M lung, 48.2%; with HOP-62 NSCLC it was 38.1%; with NCI-H460 lung, 7.29% (active); in the assay with HOP-92 NSCLC, -17.7% (active). In addition, the growth with NCI-H522 lung was -10.8% (active); in the assay with A549/ATCC NSCLC, 5.74% (active); in the assay with 786-0 renal it was 34.4%; in the assay with COLO 205 colon, 94.2%; in the assay with DU-145 prostate it was 23.1%; in the assay with K-562 leukemia, 13.4%. Besides, the growth is 1.16% (active) with MALME-3M melanoma; 21.3% with MDA-MB-231 breast; 31.3% in the assay on RXF 393 renal; 28.5% with SF-268 CNS; 38.5% with SF-539 CNS; -11.6% (active) in the assay on UACC-257 melanoma. For the same molecule, the growth in the assay on M14 melanoma was 16.6%.

Take `S=C1CC(=S)NC(=S)N1`: the growth in the assay with NCI-H23 lung is 103%; with NCI-H226 lung, 103%; in the assay on NCI-H322M lung it was 124%; with HOP-62 NSCLC, 104%; in the assay with NCI-H460 lung, 102%; in the assay with HOP-92 NSCLC, 102%. Moreover, the growth was 101% in the assay with NCI-H522 lung; 111% in the assay on A549/ATCC NSCLC; 106% with 786-0 renal; 100% in the assay on COLO 205 colon; 108% in the assay with DU-145 prostate; 119% with K-562 leukemia. The growth was 121% with MALME-3M melanoma; 106% with MDA-MB-231 breast; 107% in the assay with RXF 393 renal; 102% with SF-268 CNS; 116% in the assay with SF-295 CNS; 105% in the assay on UACC-257 melanoma. Also, in the assay on M14 melanoma, the growth was 103%.

Consider `CN(C)c1ncnc2c1ccn2C1OC(CO)C(O)C1O` (configuration not stated), for which the growth in the assay on NCI-H23 lung was 54.5%; with NCI-H226 lung, 72.7%; in the assay with NCI-H322M lung, 3.23% (active); in the assay with HOP-62 NSCLC, 50.8%; in the assay with NCI-H460 lung, 45.6%; in the assay on HOP-92 NSCLC, -6.76% (active). In addition, the growth in the assay on NCI-H522 lung is 90.9%; in the assay with A549/ATCC NSCLC, 61.4%; with 786-0 renal, 34.8%; in the assay with COLO 205 colon, 54.3%; in the assay with DU-145 prostate, 3.87% (active); in the assay on K-562 leukemia, 50.4%. For the same molecule, the growth in the assay with MALME-3M melanoma was 133%; in the assay with MDA-MB-231 breast, 0.0846% (active); in the assay with RXF 393 renal it was 67.9%; in the assay on SF-268 CNS it was 40.1%; in the assay with SF-539 CNS, 67.8%; with UACC-257 melanoma, 111%. The growth in the assay on M14 melanoma was 58.7%.

Regarding `Cc1cc(C(C)(C)C)ccc1S`, the growth in the assay with NCI-H23 lung was 108%; in the assay with NCI-H226 lung, 96.3%; in the assay on NCI-H322M lung, 95.9%; with HOP-62 NSCLC, 96.2%; in the assay with NCI-H460 lung, 114%; with HOP-92 NSCLC, 86.3%. Besides, the growth is 85.8% in the assay on NCI-H522 lung; 111% in the assay on A549/ATCC NSCLC; 99.9% with 786-0 renal; 116% in the assay with COLO 205 colon; 116% in the assay on DU-145 prostate; 99.8% in the assay on K-562 leukemia. Besides, the growth with MALME-3M melanoma was 113%; in the assay on MDA-MB-231 breast, 115%; in the assay on RXF 393 renal it was 103%; in the assay on SF-268 CNS, 102%; with SF-295 CNS, 102%; with UACC-257 melanoma, 108%. In addition, in the assay on M14 melanoma, the growth is 112%.

Turning to `OC(c1cc2cc(Br)ccc2c2cc(Br)ccc12)C1CCCCN1` (configuration not stated), the growth in the assay on NCI-H23 lung is -75.4% (active); with NCI-H226 lung, -70.1% (active); in the assay on NCI-H322M lung, -84.9% (active); in the assay on HOP-62 NSCLC it was -84.1% (active); in the assay with NCI-H460 lung it was -71.7% (active); with HOP-92 NSCLC it was -88.9% (active). Also, the growth in the assay on NCI-H522 lung was -86.1% (active); in the assay with A549/ATCC NSCLC it was -81.3% (active); in the assay on 786-0 renal, -41.6% (active); with COLO 205 colon it was -89.9% (active); in the assay with DU-145 prostate, -93.5% (active); in the assay with K-562 leukemia, -72.2% (active). Also, the growth with MALME-3M melanoma is -57.5% (active); in the assay with MDA-MB-231 breast it was -73.5% (active); in the assay on RXF 393 renal, -94.1% (active); in the assay on SF-268 CNS it was -84.5% (active); with SF-539 CNS, -82.9% (active); in the assay with UACC-257 melanoma, -82.9% (active). Also, the growth in the assay on M14 melanoma is -75.8% (active).

`O=C(Nc1cccc(-n2cc(-c3ccncc3)c(-c3ccc(Cl)c(O)c3)n2)c1)Nc1ccc(Cl)c(C(F)(F)F)c1`: the growth with NCI-H23 lung was -25.8% (active); in the assay on NCI-H226 lung, 3.43% (active); in the assay on NCI-H322M lung, 24.7%; in the assay with HOP-62 NSCLC it was -17% (active); with NCI-H460 lung, -43.7% (active); with HOP-92 NSCLC, -30.7% (active). Also, the growth with NCI-H522 lung is -30% (active); with A549/ATCC NSCLC, -21.3% (active); with 786-0 renal, 4.7% (active); in the assay with COLO 205 colon it was -60.2% (active); with DU-145 prostate, -17% (active); in the assay with K-562 leukemia, -20.8% (active). Further, the growth with MALME-3M melanoma was -16.6% (active); in the assay on MDA-MB-231 breast, -36.4% (active); in the assay on RXF 393 renal, -76% (active); in the assay with SF-268 CNS, -34.5% (active); with SF-539 CNS it was -26.1% (active); in the assay on UACC-257 melanoma it was -54% (active). For the same molecule, the growth with M14 melanoma was -25.5% (active).

Take `COc1ccc(/C=C/c2c(C(C)=O)c(C)nc3ccccc23)cc1`: the growth is 60.9% in the assay with NCI-H23 lung; 92.6% with NCI-H226 lung; 99.3% in the assay with NCI-H322M lung; 79.2% in the assay on HOP-62 NSCLC; 100% in the assay on NCI-H460 lung; 79.3% with HOP-92 NSCLC. The growth with NCI-H522 lung is 61.2%; in the assay on A549/ATCC NSCLC, 80.6%; with 786-0 renal it was 94.9%; in the assay on COLO 205 colon it was 106%; with DU-145 prostate, 97.7%; in the assay on K-562 leukemia, 52.4%. Besides, the growth in the assay with MALME-3M melanoma was 101%; in the assay with MDA-MB-231 breast, 82.8%; in the assay on RXF 393 renal, 86.6%; in the assay on SF-268 CNS, 97.5%; with SF-295 CNS, 85.3%; with UACC-257 melanoma, 64.7%. In addition, the growth in the assay on M14 melanoma was 99.2%.
